Assay results: PubChem BioAssay AID687001 (Broad Institute, 2013)
Entries with a potency or affinity are not part of this list. Calls of active or inactive are those of the source.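 Rule for the calls: active = signal-lowering compounds whose fitted half-maximal concentration is at or below twice the top tested dose in every run; inconclusive = runs disagree, flat 30 to 70% inhibition, or poor curve fit; inactive = the rest.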

Target: Protein S100-A4 (Homo sapiens) (UniProt P26447)
Test: human S100A4 peptide interaction inhibition curves – biochemical, fluorescence polarization, cherry-picked hits, dose response (AID 687001);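 note: 0% = DMSO neutral control wells and -100% = TFP positive control wells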
Conditions: FP, S100A4/TAMRA-myosin IIA peptide binding; series mostly up to 11 µM; activity change, negative = inhibition: at the top concentration

Protein S100-A4 (Homo sapiens), sequence (P26447 whole entry, looked up): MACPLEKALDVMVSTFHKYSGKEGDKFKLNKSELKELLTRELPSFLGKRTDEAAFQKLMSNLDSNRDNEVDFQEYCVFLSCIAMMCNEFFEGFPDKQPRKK

Activity change, negative = inhibition, inactive:
C[C@@H]1CN([C@H](C)CO)C(=O)CCCn2cc(nn2)CO[C@H]1CN(C)S(C)(=O)=O -4.05%
CN1c2ccc(-c3cccc(C#N)c3)cc2[C@H]2[C@H](CCN2S(=O)(=O)c2ccccc2F)[C@H]1CO 10.8%
CN(C)CCCN(C(=O)c1ccc(S(=O)(=O)N2CCCCCC2)cc1)c1nc2cc3c(cc2s1)OCO3 -0.688%
Cc1ccc(S(=O)(=O)N(C)C[C@@H]2OCCCC[C@@H](C)Oc3ccc(NS(C)(=O)=O)cc3C(=O)N([C@@H](C)CO)C[C@@H]2C)cc1 0.697%
CN1C(=O)c2cc(NC(=O)C3CCC3)ccc2OC[C@@H]2O[C@@H](CC(=O)NCc3ccccc3F)CC[C@@H]21 2.16%
COc1ccc(C)c2sc(N(CCN(C)C)C(=O)c3ccc4ccccc4c3)nc12 -1.89%
C[C@@H]1CN([C@H](C)CO)S(=O)(=O)c2ccc(C3=CCCCC3)cc2O[C@@H]1CN(C)Cc1cncnc1 4.8%
CCOc1ccc(OCCC(=O)N(CC(=O)Nc2ccccc2C(F)(F)F)Cc2ccco2)cc1 2.4%
CCOC(=O)[C@]12CCCC=C1N(Cc1ccccc1)C(=O)[C@H](CC(=O)NCCCN1CCCC1=O)C2 0.767%
COc1ccc(S(=O)(=O)Nc2ccc3c(c2)CC(=O)N([C@H](C)CO)C[C@H](C)[C@@H](CN(C)CC2CC2)O3)cc1 8.47%
COc1ccccc1-c1noc2c1C(=O)N(Cc1cn(-c3ccc(Cl)cc3)nn1)CC2 -3.34%
CO[C@@H]1CC[C@H]2CCOc3c(C#N)cccc3C(=O)N(C)C[C@H](C)C(=O)N(C)C[C@H]1O2 -3.09%
COc1ccc(CNC(=O)CNC(=O)[C@@H]2Cc3ccccc3CN2)cc1 -1.67%
C[C@@H]1CN([C@H](C)CO)S(=O)(=O)c2ccc(-c3cccnc3)cc2O[C@@H]1CN(C)C(=O)CC1CC1 2.97%
CN1C(C(=O)Nc2ccc(OC(F)(F)F)cc2)=CC(c2ccco2)=NS1(=O)=O -0.849%
CO[C@@H]1CN(C)C(=O)c2ccc(NC(C)=O)cc2OC[C@H](C)N(Cc2cc(F)ccc2F)C[C@@H]1C -0.038%
CC=Cc1ccc2n(c1=O)C[C@@H]1[C@@H](CO)[C@H](C(=O)NCc3ccc4c(c3)OCO4)[C@H]2N1C(C)=O (mixture of isomers) -3.41%
O=C(C[C@@H]1CC[C@H]2[C@@H](COC[C@@H](O)CN2CC2CCCCC2)O1)NCc1ccc(F)cc1 7.76%
CN(CC(=O)NCC(=O)Nc1ccc(F)cc1)CC(=O)Nc1ccc(Cl)c(C(F)(F)F)c1 -1.23%
CO[C@H]1CN(C)C(=O)c2cc(NC(=O)Nc3ccc4c(c3)OCO4)ccc2OC[C@@H](C)NC[C@@H]1C 1.91%
COCCCN1CC(=O)N2C(c3ccccc3)c3[nH]c4ccccc4c3C[C@H]2C1=O (stereo partly drawn) -3.16%
Cc1ccccc1OCC(=O)Nc1ccc(S(=O)(=O)N2CCCC2)cc1 7.83%
CO[C@H]1CC[C@H]2CCN(C)C(=O)[C@@H](C)[C@H](OC)CN(C)C(=O)c3cc(C#N)ccc3OC[C@H]1O2 8.55%
COc1ccc(C=O)cc1COc1ccc2c(c1)OCO2 -4.28%
CCCC(=O)Nc1ccc2c(c1)OC[C@@H](C)N(Cc1ccc(-c3ccccn3)cc1)C[C@H](C)[C@H](OC)CN(C)C2=O 4.63%
CCOc1ccc(N(CC)C(=O)CCS(=O)(=O)c2cccc3nonc23)cc1 0.567%
C[C@H](CO)N1C[C@H](C)[C@H](CN(C)C)Oc2cc(C3=CCCC3)ccc2S1(=O)=O 3.56%
CO[C@H]1CN(C)C(=O)c2ccc(NC(=O)C3CCCCC3)cc2OC[C@@H](C)N(Cc2nccs2)C[C@@H]1C 3.38%
CCOC(=O)C1=C(c2ccccc2)NC(=O)NC1c1cc(OC)c(OC)c(OC)c1 (stereo not drawn) -3.42%
CCOc1ccc(NC(=O)CSc2nccn(-c3ccc4c(c3)OCCO4)c2=O)cc1 9.51%
C[C@@H]1CN([C@@H](C)CO)S(=O)(=O)c2ccc(Br)cc2O[C@@H]1CN(C)Cc1ccncc1 5.78%
O=C(NCc1cc([N+](=O)[O-])ccc1O)c1cccnc1Sc1ccccc1 0.274%
O=C1CN(C(=O)COc2c(F)c(F)cc(F)c2F)c2ccccc2N1 1.81%
O=C(CSc1n[nH]c(-c2ccc(Br)cc2)n1)NC1CCCC1 7.31%
Cc1cc(C(=O)CSc2nc(N)cc(=O)[nH]2)ccc1F -2.31%
COc1ccc(CCN2CC(C(=O)NCCN3CCNC3=O)CCC2=O)cc1 (stereo not drawn) 0.556%
Cc1ccc(C(=O)NC2CC(=O)N(c3ccc4c(c3)OCCO4)C2)cc1[N+](=O)[O-] (stereo not drawn) -1.36%
Cn1cnc(S(=O)(=O)N[C@@H]2C=C[C@@H](CC(=O)NCC3CC3)O[C@H]2CO)c1 -1.65%
